Where “and” joins values, the source holds several entries; their conditions need not be identical. Equal values may be shown once. Records with an inconclusive call do not appear. A call without a number means that no potency is given here. Calls of active or inactive are those of the source. Unless noted, calls follow the shape of the dose curve; as a rule, active = well fitted curve in the direction sought with a large enough effect; inconclusive = small, poorly fitted or top-dose-only effect, or another doubt; inactive = no such curve, though single readings can be large; an effect the other way counts as inactive or inconclusive.
Key:
[1] = Cell Viability - N2a (AID 540); conditions: N2a mouse neuroblastoma cell viability; activity change, negative = cytotoxicity: at 92.2 µM (top of the series); also: nearly all actives have a fitted effect of over 45% in size
How it was run: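 CellTiter-Glo ATP luminescence, read 20 min after reagent at room temperature, reported viability following 40 h compound treatment at 37 °C. N2a mouse neuroblastoma cells seeded 1500/well; Hill equation gave AC50.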

[2] = Cellular Toxicity (caspase-3) Jurkat (AID 655); conditions: Jurkat caspase-3 activation, luminescence, DMSO = 0%, tamoxifen = 100%; at 92.2 µM (top of the series);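 also: cells exposed to compound for 16 h at 37 °C before reading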
How it was run: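 qHTS in human Jurkat T-cell leukemia line: 16 hr compound treatment at 37 °C, caspase-3/7 activity measured by Caspase-Glo luminescence. AC50 derived from Hill equation.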

[3] = Cellular Toxicity (caspase-3) SHSY5Y (AID 657)
How it was run: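 Readout: caspase-cleaved peptide-aminoluciferin substrate driving luciferase light in SH-SY5Y neuroblastoma cells after 16 h treatment. Response normalized to DMSO and 10 uM staurosporine controls.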

[4] = Cellular Toxicity (caspase-3) H-4-II-E (AID 663); conditions: Potency: caspase-3 activation;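 also: cells exposed to compound for 16 hr before readout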
How it was run: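 Caspase 3/7 activation measured by luminescent aminoluciferin substrate cleavage after 16 hr compound treatment of H-4-II-E cells in complete medium. Increase normalized between DMSO (basal) and 100 uM tamoxifen (100%); Hill-equation AC50 from concentration-response.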

[5] = Cell Viability - LYMP2-001 (AID 921); also: nearly all actives have a fitted effect of over 70% in size; also: potency is read from the fitted curve at half-maximal effect
How it was run: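 A lymphoblastoid cell line of human origin was treated with library compounds across a concentration series for 24 hours, and viable cell number was estimated from ATP-driven luciferase light output. Hill modeling gave AC50.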

[6] = MultiTox-Fluor Cytotoxicity Assay - LYMP1-001 - Dead Cells (AID 946); also: potency is read from the fitted curve at half-maximal effect
How it was run: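 AC50 from Hill fit of concentration-response; data normalized to DMSO (basal) and 15 uM tetraoctylammonium bromide (100%). LYMP1-001 lymphoblastoid cells, 2500/well, 16 hr compound at 37 C; dead-cell protease fluorescence, Ex/Em 485/520.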

[7] = MultiTox-Fluor Cytotoxicity Assay - LYMP1-001 - Live Cells (AID 947); also: potency is read from the fitted curve at half-maximal effect
[8] = MultiTox-Fluor Cytotoxicity Assay - LYMP1-002 - Live Cells (AID 955); also: potency is read from the fitted curve at half-maximal effect
How it was run: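 After 16 h compound exposure at 37 C, live LYMP1-002 lymphoblastoid cells (2500/well) were quantified by cleavage of cell-permeant GF-AFC substrate, read at 405/510 nm after 60 min. Concentration-response fitted with Hill equation for AC50.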

[9] = MultiTox-Fluor Cytotoxicity Assay - LYMP1-003 - Dead Cells (AID 961); also: nearly all actives have a fitted effect of over 70% in size; also: potency is read from the fitted curve at half-maximal effect
How it was run: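 Human lymphoblastoid LYMP1-003 cells (2500/well) were treated with compounds for 16 hr at 37 C in complete medium. Dead-cell protease release was read by bis-AAF-R110 fluorescence (Ex/Em 485/520). AC50 came from Hill fits, normalized to DMSO and 15 uM tetraoctylammonium bromide.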

[10] = Cell Viability - LYMP1-003 - Assay at 24 hr (AID 963); also: potency is read from the fitted curve at half-maximal effect
How it was run: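 Concentration-response qHTS: ATP loss measured by CellTiter-Glo luminescence after 24 h compound exposure at 37 C. Cells were LYMP1-003 human lymphoblastoid, 2500 per well. AC50 derived via standard Hill equation modeling.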

[11] = Cell Viability - LYMP2-005 (AID 967); also: potency is read from the fitted curve at half-maximal effect
How it was run: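 Luciferase-based ATP quantitation served as the viability measure in human lymphoblastoid LYMP2-005 cells exposed to test compounds for 24 h at 37 C in complete culture medium. Potency (AC50) was obtained by fitting concentration-response curves with the Hill equation.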

[12] = Cell Viability - LYMP2-015 (AID 971); also: nearly all actives have a fitted effect of over 55% in size; also: potency is read from the fitted curve at half-maximal effect
How it was run: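 Cytotoxicity readout: decrease in intracellular ATP (CellTiter-Glo luminescence) in 2500 LYMP2-015 lymphoblastoid cells/well after 24 h compound exposure at 37 C. Concentration-response data fitted with the standard Hill equation to give AC50.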

[13] = Cell Viability - LYMP2-002 (AID 977); also: potency is read from the fitted curve at half-maximal effect
How it was run: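 Human lymphoblastoid cells (2500/well) in complete medium were preincubated 5 hr at 37 C, then exposed to compounds for 24 hr at 37 C. Intracellular ATP was read by CellTiter-Glo luminescence; AC50 came from Hill-equation concentration-response fits.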

[14] = Cell Viability - LYMP2-016 (AID 984); also: nearly all actives have a fitted effect of over 55% in size; also: potency is read from the fitted curve at half-maximal effect
How it was run: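 Concentration-dependent ATP depletion measured in LYMP2-016 lymphoblastoid cells, 24 h, 37 C; luciferase-based luminescent detection; Hill-equation AC50.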

[15] = qHTS assay for small molecule antagonists of retinoid X receptor alpha signaling (AID 588546); conditions: HEK293T RXRa-UAS-bla, beta-lactamase ratio, antagonist mode; measured here: W530 green channel, cytotoxicity proxy;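 also: cells stimulated with 9-cis-retinoic acid as agonist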
How it was run: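 Beta-lactamase reporter inhibition, read as CCF4 fluorescence ratio (ex 405, em 460/530 nm) after 2 h at RT. HEK293T UAS-bla cells, 2500/well, were stimulated with 9-cis-RA at 500 or 100 nM final alongside test compound for 18 h at 37 C.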

[16] = target: Tumor necrosis factor (Homo sapiens) (UniProt P01375); assay: qHTS assay to identify small molecules that stimulate Tumor Necrosis Factor-alpha (TNF-alpha) secretion (AID 651757; active = well fitted curve in the direction sought with a large enough effect in the signal ratio; the % refers to the signal ratio)
Sequence of Tumor necrosis factor (Homo sapiens) (P01375 whole entry, looked up): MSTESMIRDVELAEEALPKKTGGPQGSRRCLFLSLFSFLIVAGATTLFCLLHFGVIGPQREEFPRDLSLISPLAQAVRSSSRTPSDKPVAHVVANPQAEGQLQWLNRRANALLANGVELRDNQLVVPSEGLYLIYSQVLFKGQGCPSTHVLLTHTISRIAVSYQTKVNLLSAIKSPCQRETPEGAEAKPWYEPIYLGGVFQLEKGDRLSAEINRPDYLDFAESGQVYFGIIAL
How it was run: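 Secreted TNF-alpha quantified by TR-FRET sandwich of two labeled anti-TNF-alpha antibodies, incubated 3 hr at room temperature. Preceded by 17 hr, 37 C compound treatment of THP-1 cells at 3000 cells/well.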

[17] = qHTS assay for environmental chemicals that activate the Aryl hydrocarbon Receptor (AhR) signaling pathway (AID 651777); conditions: 1A2-DRE human hepatoma cells, luciferase, 24 h; activation: stronger effect = higher value; also: nearly all actives have a fitted effect of over 15% in size
How it was run: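 Human hepatoma 1A2-DRE cells stably carrying a DRE/CYP1A2 promoter–luciferase reporter, 1,200 cells/well, exposed to compound 24 hr at 37 C. Luciferase read by One-Glo luminescence after 30 min at room temperature; increased signal marks AhR activation.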

[18] = qHTS assay for small molecule antagonists of the retinoid-related orphan receptor gamma (ROR-gamma) signaling pathway - cell viability counter screen (AID 720652; active = well fitted curve in the direction sought with a large enough effect in the repeat runs; an effect the other way counts as inactive or inconclusive;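 also: CHO reporter cells with doxycycline-induced ROR-gamma expression; compound exposure lasted 16 hr before ATP read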)
How it was run: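 Cytotoxicity counter screen: intracellular ATP (CellTiter-Glo luminescence) measured in the doxycycline-induced CHO RORE-luciferase reporter line after 16 hr compound exposure at 37 C, 5% CO2.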

[19] = qHTS assay for cell viability of HEK293 cells (AID 743288); conditions: ATP luminescence (CellTiter-Glo), 18 h; max response: stronger effect = lower value; also: nearly all actives have a fitted effect of over 50% in size
How it was run: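 HEK293, 18 h, 37 C, ATP luminescence. Cells at 2,000/well were allowed at least 5 h to settle before dosing; CellTiter-Glo developed 30 min at RT.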

[20] = qHTS assay for cell viability of the p53RE-bla HCT-116 cell line (AID 743292); also: nearly all actives have a fitted effect of over 55% in size
How it was run: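 CellSensor p53RE-bla HCT-116 cells (4,000/well) pre-incubated 5 h at 37 C, then exposed to compounds in DMSO for 16 h at 37 C. Viability read as ATP content by CellTiter-Glo luminescence after 30 min at room temperature.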

Row | SMILES | activity change, negative = cytotoxicity [1] | caspase-3 activation [2] | outcome [3] | Potency [4] | Potency [5] | Potency [6] | Potency [7] | Potency [8] | Potency [9] | Potency [10] | Potency [11] | Potency [12] | Potency [13] | Potency [14] | max response [15] | outcome [16] | activation [17] | Potency [18] | max response [19] | Potency [20]
1 | CCO | -0.0856% (inactive) | -0.073% (inactive) | inactive | inactive | inactive | inactive | inactive | inactive | inactive | inactive | inactive | inactive | inactive | inactive | -7.92% | inactive | -1.26% (inactive) | inactive | 8.81% (inactive) | inactive
2 | O=NO | -19.4% (inactive) and -4.96% (inactive) | -1.69% (inactive) and 0.278% (inactive) | inactive | inactive | inactive | inactive | inactive | inactive | inactive | inactive | inactive | inactive | inactive | inactive | -4.23% and -6.24% | inactive | -0.432% (inactive) and -1.54% (inactive) | inactive | 0.172% (inactive) and -0.275% (inactive) | inactive
3 | C=CC(=O)OCCOCCOCCOCCOC(=O)C=C | -110% (active) and -111% (active) |  |  |  | 15.8 µM (active) | 50.1 µM (active) | 31.6 µM (active) and 39.8 µM (active) | 12.6 µM (active) and 15.8 µM (active) | 20 µM (active) and 25.1 µM (active) | 31.6 µM (active) and 39.8 µM (active) | 10 µM (active) and 15.8 µM (active) | 25.1 µM (active) and 20 µM (active) | 15.8 µM (active) and 25.1 µM (active) | 20 µM (active) and 15.8 µM (active) |  | inactive | 1.73% (inactive) and 5.16% (inactive) | inactive |  | inactive
4 | COC(=O)c1ccc(C)cc1 | -14.4% (inactive) | 0.483% (inactive) | inactive | inactive | inactive | inactive | inactive | inactive | inactive | inactive | inactive | inactive | inactive | inactive | -12.4% and -3.35% | inactive | -1.02% (inactive) and 0.0239% (inactive) | inactive | 4.41% (inactive) and -4.05% (inactive) | inactive
5 | CCC(C)c1ccccc1O (stereo unspecified) | 0.301% (inactive) and 2.4% (inactive) | 0.687% (inactive) and -0.479% (inactive) | inactive | inactive | inactive | inactive | inactive | inactive | inactive | inactive | inactive | inactive | inactive | inactive | -6.22% and -6.2% and -6.14% | inactive | -0.0817% (inactive) and -0.418% (inactive) and 0.519% (inactive) | inactive | 12.6% (inactive) and 1.15% (inactive) and -2.8% (inactive) | inactive
6 | O=C(O)c1ccc(O)cc1O | 7.6% (inactive) and 11% (inactive) | -0.639% (inactive) and 0.659% (inactive) | inactive | inactive | inactive | inactive | inactive | inactive | inactive | inactive | inactive | inactive | inactive | inactive | -5.6% | inactive | 0.974% (inactive) and 0.552% (inactive) | inactive | -11.1% (inactive) and 9.9% (inactive) | inactive
7 | CCCCCCCCCCCCCCC1CO1 (stereo unspecified) | 8.54% (inactive) | 0.846% (inactive) | inactive | inactive | inactive | inactive | inactive | inactive | inactive | inactive | inactive | inactive | inactive | inactive | -4.45% and -4.75% | inactive | 0.108% (inactive) and 0.658% (inactive) | inactive | -3.91% (inactive) and -17.2% (inactive) | inactive
8 | COc1ccc2nc(N)sc2c1 | -0.684% (inactive) | -5.35% (inactive) | inactive | inactive | inactive | inactive | inactive | inactive | inactive | inactive | inactive | inactive | inactive | inactive | -1.24% and 0.0893% |  |  | inactive | 3.97% (inactive) and -4.38% (inactive) | inactive
9 | Cc1ccc([N+](=O)[O-])c(C)c1 | -14.6% (inactive) | 0.882% (inactive) | inactive | inactive | inactive | inactive | inactive | inactive | inactive | inactive | inactive | inactive | inactive | inactive | -2.42% and -7.16% | inactive | -0.465% (inactive) and 2.75% (inactive) | inactive | 0.892% (inactive) and -5.18% (inactive) | inactive
10 | c1ccccc1 | -0.296% (inactive) and -3.09% (inactive) | 0.593% (inactive) and 0.461% (inactive) | inactive | inactive | inactive | inactive | inactive | inactive | inactive | inactive | inactive | inactive | inactive | inactive | 6.17% [middle of 4 runs] | inactive |  |  | 0.515% (inactive) [middle of 4 runs] | inactive
